# Among all 310,000 compounds or so, about 17,000 (5.5%) were called active. Inconclusive results (about 11%) are left out. For the sample, actives were picked, then their nearest neighbours and some compounds at random. Values without a mark were called inactive. Calls follow the shape of the dose curve; as a rule, active = well fitted inhibition curve with a large enough effect; inconclusive = small, poorly fitted or top-dose-only effect, or effect the other way; inactive = no such curve, though single readings can be large or run the other way.
# Biological target: Nuclear receptor ROR-gamma (Mus musculus) (UniProt P51450)
# Assay: qHTS for inhibitors of ROR gamma transcriptional activity; also: nearly all actives have a fitted effect of over 60% in size
# Conditions: Drosophila S2 Gal4-RORgamma UAS-luciferase reporter, 20 h; series mostly up to 53.6 µM; activity change, negative = inhibition: at the top concentration
# In short: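 Stable Schneider cell line, Gal4 DNA-binding domain fused to ROR gamma, UAS-luciferase. Cmpd 1 hr RT → CuSO4 700 uM final → 20 hr RT → luciferase reagent 10 min → luminescence.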
# % is scaled to controls: 0 for no effect and ±100 for the full control effect; potency is read from the fitted curve at half-maximal effect.
# Chain of Nuclear receptor ROR-gamma (Mus musculus) (P51450 whole entry, looked up): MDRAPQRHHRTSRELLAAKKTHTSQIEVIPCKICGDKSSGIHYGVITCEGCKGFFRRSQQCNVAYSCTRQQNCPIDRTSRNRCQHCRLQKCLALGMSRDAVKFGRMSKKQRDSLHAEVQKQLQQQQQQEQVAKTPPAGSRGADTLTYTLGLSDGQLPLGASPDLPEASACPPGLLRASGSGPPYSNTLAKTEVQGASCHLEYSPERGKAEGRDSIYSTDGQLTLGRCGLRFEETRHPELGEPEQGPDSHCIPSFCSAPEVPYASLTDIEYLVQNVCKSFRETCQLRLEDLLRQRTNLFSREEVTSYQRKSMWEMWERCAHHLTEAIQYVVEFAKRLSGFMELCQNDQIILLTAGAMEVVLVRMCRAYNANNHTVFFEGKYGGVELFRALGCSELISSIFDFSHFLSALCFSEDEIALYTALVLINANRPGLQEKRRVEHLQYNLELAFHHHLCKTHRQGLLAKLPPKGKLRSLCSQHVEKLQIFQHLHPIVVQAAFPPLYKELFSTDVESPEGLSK
Compound,"activity change, negative = inhibition [%]",Potency
Cc1ccc(OCC(=O)c2cc(C)n(Cc3ccco3)c2C)c([N+](=O)[O-])n1,-33.6,–
CCOCc1nnc(NC(=O)CSc2ccc(C)cc2)s1,-40.7,–
COc1cnc(-c2ccccn2)nc1Oc1ccc(C(C)(C)C)cc1,–,5.62 µM (active)
COC(=O)c1ccc(CN2CCC(CO)(Cc3ccc(OC)cc3)CC2)cc1,4.46,–
COc1ccc(Cl)cc1C(=O)NCC#N,-15,–
O=C(COc1ccc(-c2ccccc2)cc1)NN=C1CCCC1,-25.1,–
Cc1ccccc1-n1c(C)cc(/C=N/NC(=O)c2ccc(CN3CCOCC3)cc2)c1C,–,10 µM (active)
O=C(N/N=C/C=C/c1ccco1)c1cccs1,–,5.01 µM (active)
COc1ccc(N2CCN(C(=O)c3ccc(N4CCCCS4(=O)=O)cc3)CC2)cc1,29.1,–
Cc1cc(C)nc(Nc2ncn[nH]2)n1,22.1,–
CCOCc1nnc(NC(=O)CCS(=O)(=O)Cc2ccccc2)s1,10.4,–
Cc1noc(C)c1C(=O)NCCc1ccc(S(N)(=O)=O)cc1,6.01,–
COc1ccc(-c2ccc(CNCCCN3CCOCC3)o2)cc1Cl,-15.8,–
Cc1csc(=NC(=O)c2ccccc2)n1CCO,-13.4,–
Cc1ccccc1OCC(=O)NNC(=O)c1cc(S(=O)(=O)N(C)C)ccc1N1CCCC1,24.7,–
CCOC(=O)c1cccc(NC(=O)CN2C(=O)C3CC=CCC3C2=O)c1 (centres undefined),4.38,–
CC(=O)Nc1cccc(NC(=O)c2ccc3c(c2)CCN3S(C)(=O)=O)c1,-13.8,–
Cc1ccc(/C=N/NC(=O)C2=NNC(c3ccccc3)(c3ccccc3)C2)c(O)c1,–,1.26 µM (active)
COc1ccc2[nH]c(C)c(CCN(Cc3cccs3)C(=S)Nc3ccccc3OC)c2c1,38.3,–
CC1=NN(Cc2ccccc2)C(=O)/C1=C/c1ccc(N(C)C)cc1,19.9,–
COc1ccc(NC(=O)COC(=O)Cn2c(C)nc3ccccc32)cc1OC,16.5,–
S=c1[nH]nc(-c2ccc(Cl)cc2)n1CC1CCCO1 (centres undefined),–,11.2 µM (active)
COC(=O)[C@]1(S(=O)(=O)c2ccccc2)C[C@@H]2ON=C(c3ccc(OC)cc3)[C@@H]2C1,2.22,–
Cc1cc(C(=O)COC(=O)C2CC2)c(C)n1-c1ccc(F)cc1,6.95,–
C=CCn1c(CCc2ccc(OC(C)C)cc2)n[nH]c1=S,1.5,–
Cc1ccc(-c2nc(C)sc2CC(=O)O)cc1,-0.336,–
CC(c1ccccn1)N(CCN(C)C)C(=S)Nc1ccccc1F (centres undefined),-43.2,–

Compound,"activity change, negative = inhibition [%]",Potency
COc1cc(OC)cc(-c2nc(=S)n3ccsc3n2)c1,-4.05,–
Cc1cccc(NS(=O)(=O)c2cc(Cl)ccc2Cl)n1,-5.36,–
CC(C)c1nnc(NC(=O)COC(=O)/C=C/c2ccc([N+](=O)[O-])cc2)s1,2.42,–
Cc1nn(Cc2ccc(C(=O)N3N=C(C(F)F)CC3(O)C(F)F)cc2)c(C)c1[N+](=O)[O-] (centres undefined),–,12.6 µM (active)
CSc1ccccc1NC(=O)c1ccc2c(c1)CCN2S(C)(=O)=O,16.2,–
C=CCOC(=O)C1=C(C)OC(N)=C(C#N)C1c1ccc(F)cc1 (centres undefined),-3.91,–
Cc1noc(C)c1CSCC(=O)N(CCC(C)C)c1c(N)n(Cc2ccccc2)c(=O)[nH]c1=O,-24.5,–
Cc1ccccc1C(=O)NC(=S)Nc1ccc(N2CCN(C(=O)c3ccccc3)CC2)cc1,–,22.4 µM (active)
CCn1cc(/C=C(\NC(=O)c2cc(OC)c(OC)c(OC)c2)C(=O)N2CCN(C)CC2)c2ccccc21,0.404,–
COc1cccc2cc(C(N)=O)/c(=N\NC(=O)c3ccccc3)oc12,–,7.08 µM (active)
CCc1ccc(OCC(=O)NCC(c2ccc(Cl)cc2)N2CCCCC2)cc1 (centres undefined),0,–
COCCC(=O)N1CCC(Oc2ccc(C(=O)NCc3ccon3)cc2)CC1,-0.109,–
CCC(C(=O)NCCC(C)C)N(Cc1ccccc1Cl)C(=O)c1snc(C(N)=O)c1N (centres undefined),9.6,–
c1ccc(CN2CCC(N=C3NN=C(c4ccc5c(c4)OCCO5)CS3)CC2)cc1,–,10 µM (active)
COc1cccc(CNC(=O)Cn2c(=O)oc3cc(S(=O)(=O)N4CCCCC4)ccc32)c1,-5.77,–
COc1cc(/C=N/NC(=O)Cc2ccccc2)cc(OC)c1OC,0.299,–
O=c1[nH]cnc2c1c(-c1ccccc1)cn2-c1ccc(F)cc1,18.3,–
COc1ccc(C(=O)Nc2c(Cl)cc(Cl)cc2C(=O)N2CCC(C)CC2)cc1,-4.99,–
O=[N+]([O-])c1ccc(N/N=C/c2ccccc2)cc1,-1.85,–
CCc1cccc(C)c1N1C(=O)CN(Cc2ccccc2)C1=S,-15.2,–
CCOc1ccccc1NS(=O)(=O)c1c[nH]c(C(=O)OC)c1,-1.36,–
CCN1C(=O)c2cccc3c(S(=O)(=O)Nc4ccccc4O)ccc1c23,-39.5,–
O=C(NCc1cccnc1)C12CC3CC(CC(C3)C1)C2,0.141,–
O=C(NCCCc1ccccc1)C1CCC(=O)N(CCc2ccc(Cl)cc2)C1 (centres undefined),39.6,–
O=C(NCCNc1ccccc1[N+](=O)[O-])c1ccccc1F,20.5,–
CCOC(=O)c1c(NC(=S)NC(=O)c2ccco2)sc2c1CCCC2,–,3.16 µM (active)
Fc1cc(F)c2nc(N3CCOCC3)sc2c1,30.4,–

# From PubChem BioAssay AID2551 (National Center for Advancing Translational Sciences (NCATS), 2010)
